Laboratory results reported in PubChem BioAssay (Tox21).
Where “and” joins values, the source holds several entries; their conditions need not be identical. Equal values may be shown once. Where a structure was tested more than once in an assay, its records may differ in their call. Calls of active or inactive are those of the source. Unless noted, the call rests on the fitted dose curve.

Assays:
[1] = qHTS assay to identify small molecule antagonists of the retinoic acid receptor (RAR) signaling pathway (AID 1159552; active means well fitted curve in the direction sought with a large enough effect in the repeat runs; inconclusive means weak or mixed curves; inactive means no such curve, though single readings can be large; an effect the other way counts as inactive or inconclusive; further: nearly all actives have a fitted effect of over 50% in size; further: potency means the concentration at half of the fitted maximal effect)
Procedure, shortened: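 Quantitative HTS in C3RL4 RARE-luciferase reporter cells. Compounds were added with 1 uM (final) retinol; luminescence was read after 6 hr.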

[2] = target: Androgen receptor (Homo sapiens) (UniProt P10275); assay: qHTS assay to identify small molecule antagonists of the androgen receptor (AR) signaling pathway using the MDA cell line in the presence of 0.5 nM R1881 (AID 1259243; active means well fitted curve in the direction sought with a large enough effect in the repeat runs; inconclusive means weak or mixed curves; inactive means no such curve, though single readings can be large; an effect the other way counts as inactive or inconclusive; further: nearly all actives have a fitted effect of over 50% in size; further: potency means the concentration at half of the fitted maximal effect)
Androgen receptor (Homo sapiens), sequence (P10275 whole entry, looked up): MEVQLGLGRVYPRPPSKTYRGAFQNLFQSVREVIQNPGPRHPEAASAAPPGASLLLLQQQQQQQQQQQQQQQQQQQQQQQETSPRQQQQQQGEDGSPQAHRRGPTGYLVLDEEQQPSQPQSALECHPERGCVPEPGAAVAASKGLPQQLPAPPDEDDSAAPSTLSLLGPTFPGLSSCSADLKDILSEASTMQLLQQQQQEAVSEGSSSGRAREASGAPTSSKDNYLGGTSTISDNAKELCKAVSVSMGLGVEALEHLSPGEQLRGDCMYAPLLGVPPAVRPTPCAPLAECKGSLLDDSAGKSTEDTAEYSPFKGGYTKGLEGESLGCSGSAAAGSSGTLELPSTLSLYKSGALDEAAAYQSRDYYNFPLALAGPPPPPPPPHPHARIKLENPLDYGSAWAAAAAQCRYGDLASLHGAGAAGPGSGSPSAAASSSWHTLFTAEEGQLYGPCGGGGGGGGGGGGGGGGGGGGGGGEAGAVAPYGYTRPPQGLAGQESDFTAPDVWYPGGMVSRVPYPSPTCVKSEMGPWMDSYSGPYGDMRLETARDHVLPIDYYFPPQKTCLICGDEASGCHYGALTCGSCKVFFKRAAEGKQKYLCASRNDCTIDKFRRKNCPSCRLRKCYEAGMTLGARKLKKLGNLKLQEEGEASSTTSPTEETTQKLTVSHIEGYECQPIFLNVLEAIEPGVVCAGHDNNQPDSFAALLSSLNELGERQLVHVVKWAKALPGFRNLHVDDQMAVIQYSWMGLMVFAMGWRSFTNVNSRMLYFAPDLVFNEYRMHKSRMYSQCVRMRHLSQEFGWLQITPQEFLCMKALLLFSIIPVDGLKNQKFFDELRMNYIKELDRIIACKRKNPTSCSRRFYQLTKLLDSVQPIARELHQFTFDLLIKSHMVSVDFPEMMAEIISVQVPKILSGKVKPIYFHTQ
Procedure, shortened: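 MDA-kb2 human breast carcinoma cells carrying an MMTV-luciferase reporter (AR- and GR-responsive) were plated, rested 5 hr at 37C, dosed with compounds, then stimulated with 0.5 nM R1881 (final) for 16 hr; luminescence was read after ONE-Glo.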

[3] = target: Androgen receptor (Homo sapiens) (UniProt P10275); assay: qHTS assay to identify small molecule agonists of the androgen receptor (AR) signaling pathway in the presence of an antagonist (AID 1259381); further: nearly all actives have a fitted effect of over 15% in size; further: potency means the concentration at half of the fitted maximal effect
Procedure, shortened: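 MDA-kb2 human breast carcinoma cells carrying an MMTV-luciferase reporter (AR- and GR-responsive) were treated with compounds at 15 concentrations plus 3.0uM final nilutamide for 16hr at 37C without CO2; luminescence was read after ONE-Glo addition.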

[4] = target: Progesterone receptor (Homo sapiens) (UniProt P06401); assay: qHTS assay to identify small molecule antagonists of the progesterone receptor (PR) signaling pathway (AID 1346795; active means well fitted inhibition curve with a large enough effect in the signal ratio in the repeat runs, not every such curve was filed as active; inconclusive means weak or mixed curves; the % refers to the signal ratio; further: potency means the concentration at half of the fitted maximal effect)
Progesterone receptor (Homo sapiens), sequence (P06401 whole entry, looked up): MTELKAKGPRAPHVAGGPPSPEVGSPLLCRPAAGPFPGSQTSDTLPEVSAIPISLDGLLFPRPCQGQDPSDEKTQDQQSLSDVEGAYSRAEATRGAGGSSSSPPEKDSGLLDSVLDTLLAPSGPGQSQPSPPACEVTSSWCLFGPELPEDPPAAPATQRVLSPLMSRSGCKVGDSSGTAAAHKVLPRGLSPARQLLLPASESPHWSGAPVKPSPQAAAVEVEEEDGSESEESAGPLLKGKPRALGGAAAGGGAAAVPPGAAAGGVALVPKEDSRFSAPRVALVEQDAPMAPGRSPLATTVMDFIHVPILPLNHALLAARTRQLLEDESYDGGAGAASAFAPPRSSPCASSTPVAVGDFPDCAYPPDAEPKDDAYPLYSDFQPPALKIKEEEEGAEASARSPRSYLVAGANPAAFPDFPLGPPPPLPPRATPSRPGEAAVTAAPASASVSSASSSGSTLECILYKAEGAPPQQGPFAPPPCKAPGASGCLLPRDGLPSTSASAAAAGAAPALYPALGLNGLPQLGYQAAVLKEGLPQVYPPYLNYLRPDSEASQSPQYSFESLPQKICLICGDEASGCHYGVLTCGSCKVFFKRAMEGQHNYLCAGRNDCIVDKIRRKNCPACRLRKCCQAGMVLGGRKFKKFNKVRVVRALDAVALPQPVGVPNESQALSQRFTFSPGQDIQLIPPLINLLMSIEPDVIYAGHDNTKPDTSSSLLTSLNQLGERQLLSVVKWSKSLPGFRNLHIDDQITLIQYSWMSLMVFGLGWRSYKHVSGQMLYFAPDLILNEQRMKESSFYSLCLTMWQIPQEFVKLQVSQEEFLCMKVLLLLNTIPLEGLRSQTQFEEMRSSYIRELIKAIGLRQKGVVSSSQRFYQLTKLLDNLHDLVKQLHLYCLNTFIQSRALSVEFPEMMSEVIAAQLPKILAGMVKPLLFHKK
Procedure, shortened: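 HEK293T PR-UAS-bla reporter cells in charcoal-stripped serum (2%) received compound after a 6 hr settling period, followed by R5020 agonist at 1 nM final; 16 hr incubation preceded the FRET substrate step and fluorescence measurement.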

[5] = qHTS assay to identify small molecule agonists of the progesterone receptor (PR) signaling pathway - cell viability counter screen (AID 1346799); further: nearly all actives have a fitted effect of over 45% in size; further: potency means the concentration at half of the fitted maximal effect
Procedure, shortened: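 Counter screen for cytotoxicity: compound-treated PR-UAS-bla HEK293T cells (16 hr, 37C, 5% CO2) were assayed with CellTiter-Glo, luminescence measured after 30 min at room temperature.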

[6] = target: Retinoic acid receptor RXR-alpha (Homo sapiens) (UniProt P19793); assay: qHTS assay to identify small molecule agonists of the RXR signaling pathway (AID 1159527); further: nearly all actives have a fitted effect of over 35% in size; further: potency means the concentration at half of the fitted maximal effect
Retinoic acid receptor RXR-alpha (Homo sapiens), sequence (P19793 whole entry, looked up): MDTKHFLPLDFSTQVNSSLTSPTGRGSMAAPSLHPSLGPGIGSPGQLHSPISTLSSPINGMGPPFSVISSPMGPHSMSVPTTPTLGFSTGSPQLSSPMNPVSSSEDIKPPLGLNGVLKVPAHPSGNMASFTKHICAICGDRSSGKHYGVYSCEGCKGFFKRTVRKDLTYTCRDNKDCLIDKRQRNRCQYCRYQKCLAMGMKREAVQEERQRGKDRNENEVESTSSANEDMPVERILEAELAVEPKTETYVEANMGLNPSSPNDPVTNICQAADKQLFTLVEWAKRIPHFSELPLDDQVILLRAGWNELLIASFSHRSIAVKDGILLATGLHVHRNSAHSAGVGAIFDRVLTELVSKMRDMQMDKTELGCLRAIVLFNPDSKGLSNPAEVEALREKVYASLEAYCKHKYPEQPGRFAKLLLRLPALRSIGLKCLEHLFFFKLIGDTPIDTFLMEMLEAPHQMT
Procedure, shortened: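 qHTS of the Tox21 10K library in GeneBLAzer RXR-alpha HEK 293T cells carrying a beta-lactamase reporter […]; 16 hr treatment, 9-cis retinoic acid as agonist control, FRET read-out.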

[7] = qHTS assay for identifying genotoxic compounds that show differential cytotoxicity against isogenic chicken DT40 cell lines with known DNA damage response pathways - Rev3 mutant cell line (AID 743014; active means well fitted curve in the direction sought with a large enough effect in the repeat runs; inconclusive means weak or mixed curves; inactive means no such curve, though single readings can be large; an effect the other way counts as inactive or inconclusive; further: nearly all actives have a fitted effect of over 55% in size; further: potency means the concentration at half of the fitted maximal effect)
[8] = qHTS assay to identify small molecule antagonists of the androgen receptor (AR) signaling pathway - cell viability counter screen (AID 743033; active means well fitted curve in the direction sought with a large enough effect in the repeat runs; inconclusive means weak or mixed curves; inactive means no such curve, though single readings can be large; an effect the other way counts as inactive or inconclusive; further: nearly all actives have a fitted effect of over 45% in size; further: potency means the concentration at half of the fitted maximal effect)
[9] = tested on: thyroid hormone receptor (rat, GH3 cells); assay: qHTS assay to identify small molecule agonists of the thyroid receptor (TR) signaling pathway (AID 743066)
[10] = qHTS assay to identify small molecule antagonists of the thyroid receptor (TR) signaling pathway - cell viability counter screen (AID 743064; active means well fitted curve in the direction sought with a large enough effect in the repeat runs; inconclusive means weak or mixed curves; inactive means no such curve, though single readings can be large; an effect the other way counts as inactive or inconclusive; further: nearly all actives have a fitted effect of over 50% in size; further: potency means the concentration at half of the fitted maximal effect)
Procedure, shortened: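 Plate GH3.TRE-Luc cells; incubate 4 h at 37 °C; add compound, then T3 to 1 nM final; incubate 23.5 h; add CellTiter-Fluor; incubate 30 min at 37 °C, 5% CO2; read fluorescence.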

[11] = qHTS assay to identify small molecule antagonists of the estrogen receptor alpha (ER-alpha) signaling pathway - cell viability counter screen (AID 743074);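 further: HEK293 cells carrying ER-alpha-UAS-bla reporter stimulated with 17beta-estradiol; nearly all actives have a fitted effect of over 45% in size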; further: potency means the concentration at half of the fitted maximal effect
[12] = target: Estrogen receptor (Homo sapiens) (UniProt P03372); assay: qHTS assay to identify small molecule agonists of the estrogen receptor alpha (ER-alpha) signaling pathway (AID 743075);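 further: HEK293 GripTite cells with ER-alpha and UAS-driven beta-lactamase reporter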; further: potency means the concentration at half of the fitted maximal effect
Estrogen receptor (Homo sapiens), sequence (P03372 whole entry, looked up): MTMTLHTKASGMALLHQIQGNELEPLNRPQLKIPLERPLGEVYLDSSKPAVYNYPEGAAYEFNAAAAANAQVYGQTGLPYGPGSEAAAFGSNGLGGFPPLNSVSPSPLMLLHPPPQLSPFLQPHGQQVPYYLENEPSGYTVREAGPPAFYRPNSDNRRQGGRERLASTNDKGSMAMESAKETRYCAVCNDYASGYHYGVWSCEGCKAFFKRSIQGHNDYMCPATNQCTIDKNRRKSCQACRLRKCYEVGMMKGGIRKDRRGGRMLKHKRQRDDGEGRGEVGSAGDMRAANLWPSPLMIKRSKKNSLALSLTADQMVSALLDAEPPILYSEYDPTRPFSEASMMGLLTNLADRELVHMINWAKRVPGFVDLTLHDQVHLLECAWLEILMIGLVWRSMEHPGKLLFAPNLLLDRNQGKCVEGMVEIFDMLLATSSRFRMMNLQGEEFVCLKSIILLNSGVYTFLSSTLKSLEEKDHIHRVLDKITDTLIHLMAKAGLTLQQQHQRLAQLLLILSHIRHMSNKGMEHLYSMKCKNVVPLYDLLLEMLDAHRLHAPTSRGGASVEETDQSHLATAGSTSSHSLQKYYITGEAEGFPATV

[13] = target: Thyrotropin receptor (Homo sapiens) (UniProt P16473); assay: qHTS assay to identify small molecule antagonists of the thyroid stimulating hormone receptor (TSHR) signaling pathway (AID 1259385); further: nearly all actives have a fitted effect of over 20% in size; further: potency means the concentration at half of the fitted maximal effect
Thyrotropin receptor (Homo sapiens), sequence (P16473 whole entry, looked up): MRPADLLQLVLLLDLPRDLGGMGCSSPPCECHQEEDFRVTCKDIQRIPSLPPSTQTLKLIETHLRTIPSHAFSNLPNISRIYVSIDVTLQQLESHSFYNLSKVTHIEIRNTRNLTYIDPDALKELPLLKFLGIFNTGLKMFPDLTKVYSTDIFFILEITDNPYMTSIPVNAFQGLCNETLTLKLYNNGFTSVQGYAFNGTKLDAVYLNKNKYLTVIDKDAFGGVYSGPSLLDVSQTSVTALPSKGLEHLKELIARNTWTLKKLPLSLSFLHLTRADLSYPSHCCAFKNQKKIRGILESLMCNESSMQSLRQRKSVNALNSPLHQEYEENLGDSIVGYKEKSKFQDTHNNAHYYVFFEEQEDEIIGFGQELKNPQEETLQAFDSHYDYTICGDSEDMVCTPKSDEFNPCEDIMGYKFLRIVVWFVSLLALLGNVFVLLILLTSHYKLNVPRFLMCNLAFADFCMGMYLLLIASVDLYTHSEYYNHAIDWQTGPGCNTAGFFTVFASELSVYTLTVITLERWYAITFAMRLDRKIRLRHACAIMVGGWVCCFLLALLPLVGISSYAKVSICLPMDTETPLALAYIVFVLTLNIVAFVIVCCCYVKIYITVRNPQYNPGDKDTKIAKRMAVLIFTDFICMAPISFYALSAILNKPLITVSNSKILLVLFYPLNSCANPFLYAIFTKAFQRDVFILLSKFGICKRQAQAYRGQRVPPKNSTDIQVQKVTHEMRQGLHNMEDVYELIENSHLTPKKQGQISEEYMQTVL
Procedure, shortened: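 Antagonist mode: compound-treated TSHR-expressing HEK293 cells were stimulated with 1.5 ng/mL TSH (final) in presence of Ro20-1724 for 30 min at RT. HTRF cAMP detection after 1 h; each compound tested at 15 concentrations, triplicate.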

[14] = target: Thyrotropin-releasing hormone receptor (Homo sapiens) (UniProt P34981); assay: qHTS assay to identify small molecule antagonists of the thyrotropin-releasing hormone receptor (TRHR) signaling pathway (AID 1346877; active means well fitted inhibition curve with a large enough effect in the repeat runs, not every such curve was filed as active; inconclusive means weak or mixed curves; further: series mostly up to about 51 µM)
Thyrotropin-releasing hormone receptor (Homo sapiens), sequence (P34981 whole entry, looked up): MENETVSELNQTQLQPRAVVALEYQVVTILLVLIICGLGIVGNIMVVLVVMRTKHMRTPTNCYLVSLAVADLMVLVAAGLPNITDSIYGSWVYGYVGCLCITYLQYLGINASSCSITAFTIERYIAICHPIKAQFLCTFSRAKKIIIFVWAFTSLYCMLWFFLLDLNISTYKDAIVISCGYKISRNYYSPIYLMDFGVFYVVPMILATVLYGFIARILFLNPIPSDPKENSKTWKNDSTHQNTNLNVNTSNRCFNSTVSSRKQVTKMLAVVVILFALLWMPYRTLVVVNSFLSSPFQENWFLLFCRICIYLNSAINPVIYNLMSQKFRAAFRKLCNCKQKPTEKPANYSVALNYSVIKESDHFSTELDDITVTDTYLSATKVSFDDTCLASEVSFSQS
Procedure, shortened: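 TRHR-expressing HEK293 cells were seeded, cultured 18 h at 37 °C, then loaded with calcium dye for 2 h. Compounds were pre-incubated 5 min at room temperature before 1 nM TRH (final) was added, and kinetic fluorescence was recorded for 3 min.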

[15] = target: Thyrotropin receptor (Homo sapiens) (UniProt P16473); assay: qHTS assay to identify small molecule agonists of the thyroid stimulating hormone receptor (TSHR) signaling pathway (AID 1224843); further: nearly all actives have a fitted effect of over 45% in size; further: potency means the concentration at half of the fitted maximal effect
Procedure, shortened: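 Screening of the Tox21 10K collection used HEK293 cells engineered with TSHR at 800 cells per well. After a 30-min room-temperature compound exposure, HTRF cAMP reagents were added and fluorescence recorded 1 h later.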

[16] = qHTS assay for small molecule disruptors of the mitochondrial membrane potential - cell viability (AID 720634); further: nearly all actives have a fitted effect of over 20% in size; further: potency means the concentration at half of the fitted maximal effect;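 on activity change, negative = cytotoxicity: human HepG2 liver cancer cells; series mostly up to about 83 µM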
Procedure, shortened: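 HepG2 cells seeded overnight at 37 C, then exposed to compound or DMSO for 1 hr at 37 C, 5% CO2. m-MPI dye added, then CellTiter-Glo for 30 min at room temperature; viability read as ATP luminescence.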

[17] = qHTS assay to identify small molecule antagonists of the estrogen receptor alpha (ER-alpha) signaling pathway using the BG1 cell line (AID 743080);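 further: BG1 cells stimulated with 17beta-estradiol alongside compound; nearly all actives have a fitted effect of over 25% in size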; further: potency means the concentration at half of the fitted maximal effect; on activity change, negative = inhibition: series mostly up to about 70 µM
Procedure, shortened: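 BG1-Luc-4E2 cells (endogenous full-length ER-alpha, stable 4×ERE-luciferase) were starved 5 days in phenol-red-free medium with 10% charcoal-stripped FBS, plated 24 h, then given compound plus 17beta-estradiol for 21.5 h at 37 C; ONE-Glo luminescence read after 30 min.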

[18] = qHTS assay to identify small molecule antagonists of the farnesoid-X-receptor (FXR) signaling pathway - cell viability counter screen (AID 743221; active means well fitted cell-killing curve with a large enough effect in the repeat runs, not every such curve was filed as active; inconclusive means weak or mixed curves, or effect the other way; inactive means no such curve, though single readings can be large or run the other way; further: nearly all actives have a fitted effect of over 50% in size; further: potency means the concentration at half of the fitted maximal effect)
Procedure, shortened: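 Quantitative HTS of the Tox21 10K library run in parallel with the beta-lactamase reporter read. HEK 293T cells carrying a UAS-driven bla reporter got compound and 50 uM CDCA (final) for 16 h; ATP-based luminescence followed.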

[19] = qHTS assay to identify small molecule antagonists of the glucocorticoid receptor (GR) signaling pathway - cell viability counter screen (AID 720693; active means well fitted curve in the direction sought with a large enough effect in the repeat runs; inconclusive means weak or mixed curves; inactive means no such curve, though single readings can be large; an effect the other way counts as inactive or inconclusive; further: nearly all actives have a fitted effect of over 55% in size; further: potency means the concentration at half of the fitted maximal effect)
[20] = target: Peroxisome proliferator-activated receptor gamma (Homo sapiens) (UniProt P37231); assay: qHTS assay to identify small molecule agonists of the peroxisome proliferator-activated receptor gamma (PPARg) signaling pathway (AID 743094; active means well fitted activation curve with a large enough effect in the signal ratio in the repeat runs, not every such curve was filed as active; inconclusive means weak or mixed curves, or effect the other way; inactive means no such curve, though single readings can be large or run the other way; the % refers to the signal ratio)
Peroxisome proliferator-activated receptor gamma (Homo sapiens), sequence (P37231 whole entry, looked up): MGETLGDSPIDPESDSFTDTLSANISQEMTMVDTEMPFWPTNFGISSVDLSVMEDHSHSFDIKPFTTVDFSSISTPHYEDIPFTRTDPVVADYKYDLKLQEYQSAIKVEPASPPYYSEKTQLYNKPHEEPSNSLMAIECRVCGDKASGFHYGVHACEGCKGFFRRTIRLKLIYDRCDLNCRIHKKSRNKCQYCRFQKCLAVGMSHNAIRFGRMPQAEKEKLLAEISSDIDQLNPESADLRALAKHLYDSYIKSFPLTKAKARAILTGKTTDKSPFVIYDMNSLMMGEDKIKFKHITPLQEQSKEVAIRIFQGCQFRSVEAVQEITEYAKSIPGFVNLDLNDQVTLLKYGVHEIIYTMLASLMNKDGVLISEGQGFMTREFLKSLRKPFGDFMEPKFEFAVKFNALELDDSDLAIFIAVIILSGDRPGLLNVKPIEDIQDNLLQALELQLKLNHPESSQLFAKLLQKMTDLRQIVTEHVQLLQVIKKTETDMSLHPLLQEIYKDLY
Procedure, shortened: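 GeneBLAzer PPARg UAS-bla HEK293H cells carrying a stably integrated beta-lactamase reporter were pre-incubated 5 h at 37C, then exposed to compounds in DMSO for 17 h at 37C; LiveBLAzer B/G FRET substrate was added for 1 h at room temperature and fluorescence read.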
On the % scale 0 is the no-effect control and ±100 the full control effect.

O=S(=O)(C(Cl)(Cl)Cl)C(Cl)(Cl)Cl
inactive: Potency [3] | Potency [4] | Potency [5]
active: Potency [1] 9.69 µM | Potency [2] 17.2 µM

CCc1cccc(CC)c1N
inactive: Potency [6]

Nc1ccc([N+](=O)[O-])cc1
inactive: Potency [9]
active: Potency [7] 13.3 µM | Potency [8] 54.9 µM | Potency [2] 8.63 µM | Potency [3] 61.1 µM | Potency [5] 7.7 µM

CO/C=C(/C(=O)OC)c1ccccc1Oc1cc(Oc2ccccc2C#N)ncn1
active: Potency [7] 0.103 µM | Potency [8] 18.5 µM | Potency [10] 33.6 µM | Potency [11] 16.5 µM | Potency [2] 5.81 µM | Potency [13] 61.1 µM
inactive: Potency [9] | Potency [12] | Potency [3] | outcome [14]

ClC1=C(Cl)C(Cl)(Cl)C(Cl)=C1Cl
inactive: Potency [6] | Potency [1]

Cc1c(N)cccc1[N+](=O)[O-]
inactive: Potency [6] | Potency [1]

Cc1ccc2nc3sc(=O)sc3nc2c1
inactive: activity, negative = inhibition [1] 10.1% [at 19 µM] | activation [15] -7.09% [at 19 µM] | activity change, negative = inhibition [13] 2.89% [at 19 µM] | activity change, negative = cytotoxicity [5] -2.84% [at 19 µM] | activity, negative = inhibition [14] 3.17% [at 10.5 µM]

O=C1C(I)=CC(=C(c2cc(I)c(O)c(I)c2)c2ccccc2C(=O)O)C=C1I
active: Potency [4] 29.8 µM
inactive: Potency [16] | Potency [7] | Potency [8] | Potency [9] | Potency [11] | Potency [12] | Potency [17] | Potency [18] | Potency [6] | Potency [1] | Potency [15] | Potency [13]

Cc1nnc2n1-c1sc(CCc3ccc(CC(C)C)cc3)cc1C(c1ccccc1Cl)=NC2C (centres undefined)
active: Potency [19] 23.9 µM | Potency [7] 16.8 µM | Potency [10] 15 µM | Potency [15] 18.8 µM
inactive: Potency [16] | Potency [8] | Potency [12] | Potency [13] | outcome [14]

Cc1cc(C(C)(C)c2ccc(O)c(C)c2)ccc1O
inactive: Potency [19] | Potency [7] | Potency [10] | Potency [9] | Potency [11] | Potency [18] | Potency [3] | Potency [13]
active: Potency [1] 58.2 µM | Potency [15] 46.2 µM | Potency [2] 4.62 µM

CCCCC(CC)COC(=O)c1ccc(C(=O)OCC(CC)CCCC)cc1 (centres undefined)
inactive: Potency [6] | Potency [1]

O=C1OC(=O)c2c(Cl)c(Cl)c(Cl)c(Cl)c21
inactive: Potency [6]

ClC(Cl)=C(c1ccc(Cl)cc1)c1ccccc1Cl
active: Potency [2] 9.69 µM
inactive: Potency [15] | Potency [3] | Potency [5] | outcome [14]

C[C@]12CC[C@@H](O)C[C@@H]1CC[C@@H]1[C@@H]2CC[C@]2(C)C(=O)CC[C@@H]12
active: Potency [5] 68.6 µM

COc1ccc(C(c2ccc(OC)cc2)C(Cl)(Cl)Cl)cc1
inactive: Potency [17] | Potency [18] | outcome [14]
active: Potency [10] 36.2 µM | Potency [12] 19.4 µM [inconclusive]

Brc1cc(Br)cc(Br)c1
inactive: Potency [6]

OC(Cc1ccccc1Cl)(Cn1[nH]cnc1=S)C1(Cl)CC1 (centres undefined)
active: Potency [2] 54.5 µM | Potency [4] 24.3 µM
inactive: Potency [15] | Potency [3] | Potency [13] | outcome [14]

Nc1ccc(Cl)cc1[N+](=O)[O-]
inactive: Potency [6]

O=C(c1ccccc1)C(Cl)Cl
inactive: Potency [3] | Potency [5] | outcome [14]
active: Potency [2] 4.33 µM

Cc1ccc(N(SC(F)(Cl)Cl)S(=O)(=O)N(C)C)cc1
inactive: Potency [19] | Potency [3] | Potency [5]
active: Potency [7] 0.122 µM | Potency [8] 3.47 µM | Potency [10] 2.73 µM | Potency [18] 19.5 µM | Potency [1] 13.7 µM | Potency [2] 15.4 µM | Potency [13] 61.1 µM

OCC(c1ccc(Cl)cc1)c1ccc(Cl)cc1
active: Potency [10] 61.1 µM | Potency [17] 68.6 µM
inactive: Potency [11] | Potency [12] | Potency [20] | Potency [18] | Potency [6] | Potency [13] | Potency [5] | outcome [14]

CC(c1ccccc1)(c1ccc(O)cc1)c1ccc(O)cc1
active: Potency [15] 15.4 µM
inactive: Potency [13] | outcome [14]

CC(C)(C)c1cc(C(C)(C)C)c(O)c(C(C)(C)C)c1
active: Potency [6] 15.5 µM

Oc1c(I)cc(I)cc1I
inactive: Potency [15] | Potency [2] | Potency [3] | Potency [13] | Potency [5]
active: Potency [4] 30.6 µM

O=[N+]([O-])c1cc(C(F)(F)F)ccc1Cl
inactive: Potency [6]

Cc1cc(C)c(C(=O)P(=O)(c2ccccc2)c2ccccc2)c(C)c1
active: Potency [2] 54.5 µM
inactive: Potency [15] | Potency [3] | Potency [13]

N#Cc1cc([N+](=O)[O-])ccc1N
inactive: Potency [15] | Potency [13] | Potency [5] | outcome [14]

CCOC(=O)C(O)(c1ccc(Cl)cc1)c1ccc(Cl)cc1
44.1 µM (active) and inactive: Potency [18]
inactive: Potency [9] | Potency [12] | Potency [20] | Potency [3] | outcome [14]
24.8 µM (active) and inactive: Potency [11]
active: Potency [16] 30.9 µM | Potency [19] 17.6 µM | Potency [7] 2.19 µM and 24.3 µM | Potency [8] 7.84 µM | Potency [10] 6.18 µM | Potency [1] 30.9 µM and 30.6 µM | Potency [2] 13.8 µM and 21.7 µM | Potency [4] 13.8 µM and 13.7 µM
